According to PubChem BioAssay AID1259421 (Broad Institute, 2018):
“And” between values parts separate entries of the source, which are not always exact repeats. Equal entries are not always repeated. Among all 6,400 compounds or so, about 610 (9.5%) were called active. Rule as the data show it: active = activity change below about -70%; inconclusive = no clear call, values can overlap the other calls; inactive = above that. This excerpt belongs to a sample that is enriched for actives. Some structures have more than one record in an assay (separate samples or runs), and their calls can disagree.

Test: T. gondii ME49Luc in HeLa cells, luciferase assay, 72 h, no IFN-y (AID 1259421)
Details: stronger effect = lower value, concentration not given here

| Structure (SMILES) | activity change, negative = inhibition |
| --- | --- |
| Cc1cn(-c2cc(NC(=O)c3ccc(C)c(Nc4nccc(-c5cccnc5)n4)c3)cc(C(F)(F)F)c2)cn1 | -85.2% (active) and -76.5% (active) |
| CC(=O)N[C@@H](C=O)[C@@H](O)[C@H](O)[C@H](O)CO | 11.9% (inactive) |
| Nc1nc(N)c([NH2+][O-])c(OCC2CCCCC2)n1 | 6.35% (inactive) |
| COc1ccc(S(=O)(=O)N2CCCN(S(=O)(=O)c3ccc(OC)c(OC)c3)CC2)cc1OC | 0.269% (inactive) |
| CNCC(=O)O | -1.68% (inactive) |
| CCOc1ccc(Cc2cc([C@@H]3O[C@H](CO)[C@@H](O)[C@H](O)[C@H]3O)ccc2Cl)cc1 | 4.88% (inactive) and 10.3% (inactive) |
| CN(C)C1CCN(C(=O)c2ccc(NC(=O)Nc3ccc(-c4nc(N5CCOCC5)nc(N5CCOCC5)n4)cc3)cc2)CC1 | -1.91% (inactive) |
| NC(=O)c1ccc([N+](=O)[O-])cc1Cl | 17.4% (inactive) and 18.6% (inactive) |
| Nc1nc(NCC2CCC(CNS(=O)(=O)c3cccc4ccccc34)CC2)nc2ccccc12 (stereo unspecified) | -76.7% (active) and -41.2% (inactive) |
| Cc1ccccc1N=Nc1ccc(NC(=O)c2ccnn2C)c(C)c1 | -4.39% (inactive) |
| CC(O)CN(CCN(CC(C)O)CC(C)O)CC(C)O (stereo unspecified) | 15.4% (inactive) |
| C[C@@H]1CN(CCCn2c3ccccc3c3ccccc32)C[C@H](C)N1 | 18.2% (inactive) |
| C[C@]1(Cn2ccnn2)C(C(=O)O)N2C(=O)CC2S1(=O)=O (stereo partly specified) | 0.084% (inactive) |
| Cc1noc(-c2ccc(-c3ccc(CC(=O)O)cc3)cc2)c1NC(=O)O[C@H](C)c1ccccc1 | 6.32% (inactive) |
| Cn1c(O)c(C2=c3ccccc3=NC2=O)c2ccccc21 | 13.5% (inactive) |
| CN1CCN(CCCCN2C(=O)CN(/N=C/c3ccc(-c4ccc(Cl)cc4)o3)C2=O)CC1 | 16.2% (inactive) |
| C[C@@H]1CN(Cc2ncccn2)C[C@H]1c1nc2c(cnn2C2CCOCC2)c(=O)[nH]1 | 4.49% (inactive) |
| NC(=O)c1cnc(N[C@@H]2CCCC[C@@H]2N)nc1Nc1cccc(-n2nccn2)c1 | -82.6% (active) and -7.89% (inactive) |
| O=C(NCCN1CCOCC1)c1ccc(Cl)cc1 | -0.363% (inactive) |
| CNC(=O)c1ccccc1Nc1nc(Nc2ccc(N3CCOCC3)cc2OC)ncc1Cl | -73.7% (active) and -87.3% (active) |
| CCCCCCCCCCCCCCCC(=O)OC[C@H](COP(=O)(O)OCC[N+](C)(C)C)OC(=O)CCCCCCCCCCCCCCC | -5.4% (inactive) |
| Cc1ccc(C(=O)Nc2ccc(CN3CCN(C)CC3)c(C(F)(F)F)c2)cc1C#Cc1cnc2[nH]ncc2c1 | -89.3% (active) |
| c1ccc(-c2nn3c(c2-c2ccnc4cc(OCCN5CCOCC5)ccc24)CCC3)nc1 | -32.4% (inactive) |

| Structure (SMILES) | activity change, negative = inhibition |
| --- | --- |
| CN(CCOc1ccc(NS(C)(=O)=O)cc1)CCc1ccc(NS(C)(=O)=O)cc1 | -7.15% (inactive) and -5.58% (inactive) |
| O=C(O)c1ccc(OCCn2ccnc2)cc1 | -29.3% (inactive) |
| C[C@H](NC(=O)Cc1cc(F)cc(F)c1)C(=O)N[C@@H]1C(=O)N(C)c2ccccc2-c2ccccc21 | -81.4% (active) |
| CCCCCC/C=C\CCCCCCCc1cccc(O)c1C(=O)O | 6.32% (inactive) |
| Cc1c(Cn2ccnc2)c2ccccc2n1CCC(=O)O | 13% (inactive) |
| Cc1cccc(C)c1NC(=O)c1cc(S(N)(=O)=O)c(Cl)cc1O | 15.4% (inactive) |
| Nc1ccc(-c2cccc3c(=O)cc(N4CCOCC4)oc23)cc1 | 3.1% (inactive) and -4.84% (inactive) |
| CN1C(C(=O)Nc2ccccn2)C(=O)c2ccccc2S1(=O)=O (stereo unspecified) | 35.3% (inactive) and 14.6% (inactive) |
| OC[C@H]1O[C@@H](n2cnc3c(NC4CCCC4)nc(Cl)nc32)[C@H](O)[C@@H]1O | 3.31% (inactive) |
| C[N+](C)(C)CCOP(=O)(O)OC[C@H](O)CO | 7.52% (inactive) |
| S=c1ccss1 | 1.03% (inactive) |
| CC(O)CCCCn1c(=O)c2c(ncn2C)n(C)c1=O (stereo unspecified) | -6.61% (inactive) |
| COc1ccc(-c2noc(CC(=O)O)c2-c2ccc(OC)cc2)cc1 | 7.28% (inactive) |
| O=Nc1c(-c2c(O)[nH]c3cc(Br)ccc23)[nH]c2ccccc12 | -87.9% (active) |
| CCOC(=O)C1=CCCC[C@H]1S(=O)(=O)Nc1ccc(F)cc1Cl | 18.7% (inactive) |
| Cc1ccc2c(=O)c3cccc(CC(=O)O)c3oc2c1C | 9.87% (inactive) |
| Cn1cnc2c(NCc3ccccc3)nc(NCCO)nc21 | 10.2% (inactive) |
| Cc1ccc(NC(=O)c2ccc(CN3CCN(C)CC3)cc2)cc1Nc1nccc(-c2cccnc2)n1 | 3.71% (inactive) and 10.8% (inactive) and -1.32% (inactive) |
| C=C1CC2C3C=C(C)C4=CC(=O)CC[C@]4(C)C3CC[C@]2(C)[C@@]1(OC(C)=O)C(C)=O (stereo partly specified) | 10.5% (inactive) and -22.4% (inactive) |
| NC(Cn1ccc(=O)n(Cc2ccccc2C(=O)O)c1=O)C(=O)O (stereo unspecified) | 7.15% (inactive) |
| Cc1cc(-c2cc(OC(=O)c3ccccc3)ccc2Cl)cc2nnc(Nc3ccc(OCCN4CCCC4)cc3)nc12 | 7.81% (inactive) |
| Nc1c2ccccc2nc2ccccc12 | -47.3% (inactive) and -70.8% (active) and 3.45% (inactive) |
| COc1ccc([C@@H]2Sc3ccccc3NC(=O)[C@@H]2O)cc1 | 11.7% (inactive) |
